Among the data in ChEMBL document CHEMBL4513216, “Probing the Open Global Health Chemical Diversity Library for Multistage-Active Starting Points for Next-Generation Antimalarials” (ACS Infect Dis, 2020) are INHIBITION values, retold here.

Structures are written as SMILES. The whole screen tested about 69,000 compounds, of which about 8,600 (12%) showed an effect of 50% or more. What follows is part of a selection rich in strong results, with near analogues and random picks from the rest.

This experiment concerns Plasmodium berghei. As to the kind of experiment: Screen against P. berghei liver stage (PbLuc), transformed with Luciferase, at 10uM. The format is functional, HepG2. Conditions: tested at 10 uM.
`Cc1nn(C)c(C)c1CCC(=O)N1CCCC(n2cccn2)C1` (stereo not given): the INHIBITION was 16.9%.

Take `CCN1CCn2c(C)cnc2C12CCN(C(=O)NC)CC2`: the INHIBITION was 6.27%.

Turning to `Cc1cc(CN2CCN(C(=O)NCc3ccc(C)s3)CC2)no1`, the INHIBITION was 18.6%.

In the case of `CN1CC[C@@H]2[C@@H](CO[C@H]2CNC(=O)c2nccn2C)C1`, the INHIBITION is -17.7%.

In the case of `CN(c1ccccc1)c1ccc(CC2CCCN(CCO)C2)nn1` (stereo not given), the INHIBITION amounted to 16.5%.

`Cc1nc(CN2C[C@@H]3CN(C(=O)c4cccn4C)C[C@@H]3C2)cs1`: the INHIBITION is given as 16.1%.

Take `CCc1noc(CN2CCN(Cc3cccs3)CC2)n1`: the INHIBITION stood at 3.73%.

Consider `CCN1CCOCC12CCN(C(=O)c1ccsc1)CC2`, for which the INHIBITION worked out at 42.1%.

For `CC1CCN(CCNC(=O)c2sccc2C2CC2)CC1`, the INHIBITION came to 81.5%.

As for `COc1ccc(C(=O)Nc2cccc(C(N)=O)c2)c(OC)n1`, the INHIBITION is reported as -26.1%.

In the case of `CN(CC(O)C(F)(F)F)C(=O)Nc1cccc(C(F)F)c1` (stereo not given), the INHIBITION is on record as 40.7%.

Consider `Cn1cccc1C(=O)NCc1cn2c(n1)CN(c1ncccn1)CC2`, for which the INHIBITION is on record as -0.453%.

As to `CC(C)(C)OC(=O)N1CC(=O)N(Cc2ccco2)CC(O)C1` (stereo not given), the INHIBITION is given as 29.8%.

For `CCc1ccccc1CN1CCC(N2CCCC2=O)CC1`, the INHIBITION is on record as -0.87%.

`CS(=O)(=O)N[C@@H]1CCO[C@]2(CCN(C(=O)c3cnccn3)C2)C1`: the INHIBITION is recorded as 32.4%.

In the case of `Fc1ccc(-c2nnc(CN3CCn4c(nnc4C4CC4)C3)o2)cc1`, the INHIBITION worked out at 0.0932%.

Regarding `Cn1nnnc1SCC1Cc2ccccc2O1` (stereo not given), the INHIBITION is on record as 17.2%.

Turning to `CC(O)CN1CCN(C(=O)CCOC(C)C)CC1` (stereo not given), the INHIBITION turned out to be 8.05%.

Regarding `CN(Cc1cscn1)C1CCCN(c2cccnn2)C1` (stereo not given), the INHIBITION was found to be 15.5%.

As for `O=C1CO[C@@H]2CN(CC3CCOC3)C[C@H]2N1Cc1cccc(F)c1` (stereo not given in full), the INHIBITION is 27.6%.

As to `CC(=O)N(Cc1ncc(C)o1)C1CCN(Cc2ccccc2C#N)C1` (stereo not given), the INHIBITION is 9.64%.

Turning to `CC(C)N(C)C(=O)c1ccc(CNc2cncc(Cl)n2)cc1`, the INHIBITION was 32.9%.

As to `Cc1nc(N2CCN(S(C)(=O)=O)CC2)cc(-n2cnc(C)c2C)n1`, the INHIBITION amounted to 23.9%.

Turning to `Cc1cnn(CCNC(C)c2nnc(-c3ccccc3)o2)c1` (stereo not given), the INHIBITION came to 54.8%.

`CN1CCN(C(=O)c2ncn3c2CNS(=O)(=O)c2ccccc2-3)CC1`: the INHIBITION worked out at 15.3%.

With `CCc1ccc(C(=O)N2CCCC(n3cncn3)C2)o1` (stereo not given), the INHIBITION is listed as 45.1%.

As to `COc1ccc(-c2cc(=O)n3c(n2)CCCCC3)cc1`, the INHIBITION came to 1.45%.

Turning to `COC[C@H]1CNC(=O)[C@@H]2CCN(Cc3ccc(F)cc3)CC[C@H]12`, the INHIBITION was 34.4%.

Turning to `COc1ccccc1CN1CC[C@]2(C[C@H](OC)CO2)C1`, the INHIBITION is -29.2%.

On to `O=C1NCCN2CCN(Cc3ccc(Cl)c(Cl)c3)CC12` (stereo not given), for which the INHIBITION came out at 52.2%.

For `CCOc1ccnc(N2CCN(C(=O)c3ccoc3)CC2)n1`, the INHIBITION is 23.7%.

Turning to `O=C(N1CCCO1)[C@@]12CCO[C@@H]1CCN(Cc1cccnc1)C2`, the INHIBITION is on record as 17.4%.

Consider `CCc1nc(CN2CC[C@@](O)(CCOC)[C@H](C)C2)cs1`, for which the INHIBITION worked out at 0.868%.

On to `O=C(Cc1n[nH]c(-c2cncc(Br)c2)n1)NCc1ccccn1`, for which the INHIBITION is on record as 22.5%.

With `COCC1CN(C(=O)Cc2cccs2)Cc2nnn(C)c21` (stereo not given), the INHIBITION is 26.3%.

Take `Cc1n[nH]c(C2CN(C(=O)CCc3cscn3)CCO2)n1` (stereo not given): the INHIBITION was 40.75%.

Take `C[C@H](C(=O)N1Cc2ccccc2CC2(CCCN2C)C1)c1ccccc1` (stereo not given in full): the INHIBITION is listed as 51.6%.

Consider `CC(C)N(C)CC(=O)NCCc1nc(C(F)(F)F)cs1`, for which the INHIBITION is -48.9%.

`Cc1cc(C)c(N(CC(O)CNCc2ccco2)S(C)(=O)=O)c(C)c1` (stereo not given): the INHIBITION is reported as 9.96%.

Regarding `c1cnnc(N2CCCC2CNc2ncnc3ccsc23)c1` (stereo not given), the INHIBITION turned out to be 52.3%.

As to `CCN1CCN(c2ncc(-c3cc(C)no3)c(-c3ccoc3C)n2)CC1`, the INHIBITION stood at 48.9%.

`O=C(NCc1ccccn1)[C@]12COC[C@H]1CN(Cc1ccccc1F)C2`: the INHIBITION came out at -13.2%.

On to `CNc1cncc(C2CCCN2S(=O)(=O)c2ccccc2)n1` (stereo not given), for which the INHIBITION is recorded as -46.6%.

Turning to `COCC1COCCC12CCN(Cc1cccs1)CC2` (stereo not given), the INHIBITION is on record as 23.6%.

Regarding `CCc1nnc(CN(C)c2nc(C(C)C)nc3c2cnn3C)o1`, the INHIBITION is 53.5%.

For `O=C(c1cc[nH]n1)N(Cc1cccc(O)c1)CC1CC1`, the INHIBITION worked out at 5.64%.

With `CC(C)NC(=O)N1CC(=O)c2sc(Nc3ccc(C#N)cc3)nc2C1`, the INHIBITION is listed as 61.9%.

For `Cc1noc([C@@H]2C[C@H]3OCC[C@H]3N(S(=O)(=O)c3ccccc3)C2)n1`, the INHIBITION is listed as -5.08%.

Take `CC(C)Cn1c(=O)n(CCCn2cccn2)c2cc(C(=O)O)cnc21`: the INHIBITION is -18.1%.

With `CCN1CCCC(c2nc(O)c3cc(C)ccc3n2)C1` (stereo not given), the INHIBITION is on record as 16.8%.

Turning to `Cc1ccccc1C(NC(=O)CNC(=O)c1ccoc1C)C(C)C` (stereo not given), the INHIBITION is -68.2%.

`Cc1ccc(CN2CCC3(CC(C(=O)NC4CCC4)=NO3)C2)o1` (stereo not given): the INHIBITION amounted to 56.7%.

As for `CC(c1nc(C2CC2)no1)N1CCN(c2ccc(C#N)cn2)CC1` (stereo not given), the INHIBITION was determined as 55.3%.

For `CC(NCc1cnc(C2CCC2)s1)c1ccccc1-n1cccn1` (stereo not given), the INHIBITION amounted to 11.9%.

Turning to `COCCNC(=O)[C@H]1C[C@@H]2CCN(c3ccccc3)C[C@H]2O1`, the INHIBITION turned out to be 10.5%.

Take `CN(C)C(=O)c1nc2c(n1C)CCN(Cc1ccccc1)C2`: the INHIBITION is -31.4%.

As for `Cc1ncc(CN(C)Cn2nc(-c3ccccc3)oc2=O)s1`, the INHIBITION is given as 3.41%.

As for `COCC1c2c(cnn2C)CCN1C(=O)c1cscn1` (stereo not given), the INHIBITION was 56.6%.

Consider `Cn1cc(NC(=O)Nc2ccc3c(c2)OCO3)cn1`, for which the INHIBITION is listed as 24%.

Take `Cc1cc(CNC(=O)NCCC(=O)N2CCCc3ccccc32)no1`: the INHIBITION worked out at 17.1%.

As to `COc1ccc(C(C)NCCc2ccc(NC(C)=O)cc2)c(OC)c1` (stereo not given), the INHIBITION was found to be 1.56%.

Consider `COc1ccc(-c2nnc(SC(C)C(N)=O)[nH]2)c(OC)c1` (stereo not given), for which the INHIBITION is given as 18.3%.

As for `Cc1cc(C(=O)NCc2ccnc(N3CCOCC3)c2)c(C)s1`, the INHIBITION is 4.65%.

As for `O=C(c1cccnc1)N1C[C@H]2CC[C@@H](C1)N(Cc1cc(F)ccc1F)C2`, the INHIBITION was 19.2%.

`CN(C)CC(=O)N1CC2(CCN(C(=O)Nc3ccccc3)C2)C1`: the INHIBITION turned out to be 0.112%.

On to `COc1ccccc1C(=O)N(C)Cc1ncc(C)c(OC)c1C`, for which the INHIBITION was -11.7%.

Regarding `O=C(c1ccccc1-c1nc[nH]n1)N1CCOC(C(F)(F)F)C1` (stereo not given), the INHIBITION stood at 7.15%.

For the molecule `O=C(Nc1ccc2c(c1)OCCO2)N1CCCN(Cc2cccs2)CC1`, the INHIBITION is -14.1%.

For the molecule `Cn1ncnc1-c1ccnc(NCCCc2ccncc2)n1`, the INHIBITION turned out to be 94.3%.

Take `CS(=O)(=O)N[C@@H]1CCN(Cc2cccnc2)[C@H]1Cc1ccccc1`: the INHIBITION amounted to 52%.

Consider `Cc1ncsc1-c1nnc(C2CCN(Cc3cccc(F)c3F)CC2)o1`, for which the INHIBITION is listed as 54.5%.

In the case of `N#Cc1cccc(CN2CCCC2Cn2cccn2)c1` (stereo not given), the INHIBITION is -11.4%.

Regarding `CC(C)c1ccsc1C(=O)N1CCCN(Cc2cscn2)CC1`, the INHIBITION was found to be 2.61%.

Consider `COc1cc(C(=O)NS(=O)(=O)c2cncc(Br)c2)cc(Cl)c1OC`, for which the INHIBITION is given as 5.23%.

As to `CC(C)c1nc2n(n1)CC(NCC(=O)NCCC1=CCCCC1)CC2` (stereo not given), the INHIBITION amounted to 51.1%.
